Assay results as given in PubChem BioAssay (NCI).
Compounds without any hit were thinned out: in the full panel of roughly 83,000, 20% have a hit.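 Assay: single dose, 48 h. Readout: percent growth (0 = no net growth; negative = cell death). Active: <10.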 Values without a mark were called inactive. The source made the active and inactive calls.

What follows are molecules tested on MDA-MB-468 breast (assay: NCI-60 one-dose screen, 48 h (100 = growth as untreated, 0 = no growth, -100 = all killed)). Details: 10 µM unless noted.

SMILES	growth
N#CC(C#N)=NO	93.2%
COc1ccccc1/C=C1\Oc2cc(OCCN3CCCC3)ccc2C1=O	56.3%
O=C(NCCNC(=O)c1cc(S(=O)(=O)NCCc2ccccc2)c(O)c(O)c1O)c1cc(S(=O)(=O)NCCc2ccccc2)c(O)c(O)c1O	83.2%
COc1cc(CN(c2ccc(C)cc2)C2OC(=O)c3ccccc32)cc(OC)c1OC (configuration not stated)	25%
O=Cc1c(OCc2cnnn2CC(=O)Nc2ccc(Cl)cc2)ccc2ccccc12	104%
CCn1cnc(C[C@H](NC(=O)[C@@H](NC(=O)Nc2cc(C(F)(F)F)cc(C(F)(F)F)c2)C(C)(C)C)C(=O)OC)c1	-75.6% [100 µM] (active)
CC(C)[C@@]12C[C@@H](OC(=O)C3CO3)[C@@](C)(O1)[C@@H]1CC[C@@H](C)[C@H]1[C@@H]2OC(=O)/C=C/c1ccccc1 (some centres not stated)	95.4%
COc1ccc(CN2C(=O)/C(=C\C(=O)c3ccc(OCCN4CCCC4)cc3)c3ccccc32)cc1	49.3%
COc1cc(C2CC(c3cccc(Nc4ccncc4)c3)=NN2c2ccccc2)cc(OC)c1OC (configuration not stated)	25.8%
Cc1nc(NC(=O)NC2CCCCC2)sc1C(=O)NN	97.3%
COc1cccc(C(=O)NNc2nc(N3CCOCC3)nc(N3CCN(C(c4ccccc4)c4ccccc4)CC3)n2)c1	61.7%
O=C1C(Nc2ccc(Cl)cc2)=C(I)C(=O)c2ncccc21	-72.3% (active)
COc1ccc(C(=O)NC(=O)Nc2cc3c(cc2F)/C(=C/c2[nH]c(C)c(CCC(=O)O)c2C)C(=O)N3)c(F)c1	50.4%
CCCOc1cc2ccccc2cc1C(=O)Nc1nc(NC)c2c(ccc3nccc32)[nH]1	-59.7% (active)
Cc1ccc(C=C2C(Cl)=C(Cl)C(Cl)=C2Cl)cc1	-59.4% (active)
Cn1c(=O)c2c(-c3ccccc3F)n(-c3ccc4c(c3)OCO4)cc2n(C)c1=O	83.2%
COc1cc2cc(Oc3ccc(NC(=O)Nc4cccc(C(F)(F)F)c4)cc3)c(C)nc2cc1OCCN(C)C	79.6%
COc1ccc(C/C(C)=C(\c2ccc(Cl)cc2)c2ccc(OCCCN(C)C)cc2)cc1	59.7%
O=C1/C(=C/c2ccc(O)cc2O)N=C2SCCCN12	96.1%
CNC(=O)c1cc(-c2ccc(NC(=O)Nc3ccc(N4CCOCC4)c(C(F)(F)F)c3)cc2)nc2cccnc12	29%
CCOc1ccc(NC2=C(Cl)C(=O)c3nc(C)ccc3C2=O)cc1	-95.2% (active)
NC1=NC(SCc2ccccc2CCl)c2ncn(Cc3ccccc3CCl)c2N1 (configuration not stated)	-33.2% (active)
CS(=O)(=O)c1ccc(-c2nc3ccccc3n2CC(=O)N/N=C/c2ccccc2)cc1	112%
O=C(NCCNCCO)c1cc([N+](=O)[O-])cc([N+](=O)[O-])c1O	103%
COc1cc(Nc2ncc(F)c(Nc3ccc4c(n3)NC(=O)C(C)(C)O4)n2)cc(OC)c1OC	27.7%
C=C(C=O)[C@@H]1CC[C@]2(C(=O)O)CC[C@]3(C)C(CC[C@@H]4[C@@](C)(CCC#N)[C@H](C(=C)C=O)CC[C@]43C)[C@@H]12 (some centres not stated)	79.8%
COc1ccc(C2CC(=O)Nc3c2c(C)nn3-c2nc3ccccc3[nH]2)cc1OC (configuration not stated)	59.6%
